# From the supplement of paper PMC11732987, “Enantioselective OTUD7B fragment discovery through chemoproteomics screening and high-throughput optimisation” (Communications Chemistry, 2025)
# Unmarked numbers belong to inactive results.
# What was measured:
# Assay in all cases: log2 ratio of Biotin-Ahx-Ub-VS probe labelling (fragment/DMSO); higher = less target engagement (more negative = stronger competition), active = hit call of the paper (q ≤ 0.05, log2 ratio ≤ -1)
# Settings in all cases: compound concentration: 200 uM; treatment time: 3 h
# OTUD6B = target: T1, OTUD6B (UniProt Q8N6M0)
# T1 sequence (whole entry): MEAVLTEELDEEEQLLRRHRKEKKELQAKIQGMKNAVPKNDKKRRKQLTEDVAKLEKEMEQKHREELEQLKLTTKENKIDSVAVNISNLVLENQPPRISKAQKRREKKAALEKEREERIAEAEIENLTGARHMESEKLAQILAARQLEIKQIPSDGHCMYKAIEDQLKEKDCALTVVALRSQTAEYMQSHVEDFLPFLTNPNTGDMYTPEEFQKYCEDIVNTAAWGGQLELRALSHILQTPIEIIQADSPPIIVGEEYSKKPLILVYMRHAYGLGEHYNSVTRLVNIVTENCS
# Procedure, shortened: (§1)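 HEK293T lysate (495 µg per sample, in Tris/CHAPS/IGEPAL buffer with protease inhibitors) was exposed in triplicate for 3 h to fragment at 200 µM or to vehicle, then to Biotin-Ahx-Ub-VS at 0.5 µM final for 1 h. Labelled DUBs were enriched on NeutrAvidin, digested with LysC and trypsin, and analysed by diaPASEF LC-MS/MS. Spectronaut label-free quantities were normalised to the global median, and values are average log2 ratios of fragment over vehicle from an unpaired t-test. Only proteins with ≥2 unique peptides were used.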
# OTUD7B = target: T2, OTUD7B (UniProt Q6GQQ9)
# T2 sequence (whole entry): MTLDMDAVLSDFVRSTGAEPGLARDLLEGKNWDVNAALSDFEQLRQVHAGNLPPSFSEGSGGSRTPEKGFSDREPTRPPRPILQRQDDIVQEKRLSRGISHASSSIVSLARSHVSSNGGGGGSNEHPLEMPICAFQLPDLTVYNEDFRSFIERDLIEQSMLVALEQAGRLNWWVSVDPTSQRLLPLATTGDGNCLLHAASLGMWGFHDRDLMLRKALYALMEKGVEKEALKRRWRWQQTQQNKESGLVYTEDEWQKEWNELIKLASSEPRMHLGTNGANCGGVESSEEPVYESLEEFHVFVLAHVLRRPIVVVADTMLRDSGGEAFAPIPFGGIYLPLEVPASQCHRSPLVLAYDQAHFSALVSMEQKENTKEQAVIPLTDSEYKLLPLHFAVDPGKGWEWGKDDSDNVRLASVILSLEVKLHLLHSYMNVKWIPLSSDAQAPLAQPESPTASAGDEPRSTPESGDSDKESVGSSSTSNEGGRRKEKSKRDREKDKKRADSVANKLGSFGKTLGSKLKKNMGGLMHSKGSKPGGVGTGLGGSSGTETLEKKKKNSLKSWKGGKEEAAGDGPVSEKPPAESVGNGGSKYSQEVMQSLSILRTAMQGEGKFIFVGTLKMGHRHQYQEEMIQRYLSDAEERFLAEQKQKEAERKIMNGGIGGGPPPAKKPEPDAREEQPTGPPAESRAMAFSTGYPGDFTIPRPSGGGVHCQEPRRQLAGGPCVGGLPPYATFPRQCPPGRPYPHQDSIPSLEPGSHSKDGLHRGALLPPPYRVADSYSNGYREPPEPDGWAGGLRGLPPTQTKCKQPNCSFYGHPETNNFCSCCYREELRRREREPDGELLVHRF
# Procedure, shortened: as §1
# PRPF8 = PRPF8 (UniProt Q6P2Q9)
# Procedure, shortened: as §1
# PSMD7 = target: T3, PSMD7 (UniProt P51665)
# T3 sequence (whole entry): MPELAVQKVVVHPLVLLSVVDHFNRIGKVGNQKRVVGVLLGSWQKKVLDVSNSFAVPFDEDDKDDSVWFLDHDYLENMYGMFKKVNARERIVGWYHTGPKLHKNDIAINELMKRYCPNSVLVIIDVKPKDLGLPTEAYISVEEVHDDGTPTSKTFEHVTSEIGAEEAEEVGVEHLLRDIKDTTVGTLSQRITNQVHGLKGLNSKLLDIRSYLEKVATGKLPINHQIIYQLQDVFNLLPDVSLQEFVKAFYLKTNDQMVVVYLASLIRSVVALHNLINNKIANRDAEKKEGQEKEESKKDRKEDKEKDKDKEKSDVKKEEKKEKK
# Procedure, shortened: as §1
# UCHL1 = UCHL1 (UniProt P09936)
# Procedure, shortened: as §1
# UCHL3 = target: T4, UCHL3 (UniProt P15374)
# T4 sequence (whole entry): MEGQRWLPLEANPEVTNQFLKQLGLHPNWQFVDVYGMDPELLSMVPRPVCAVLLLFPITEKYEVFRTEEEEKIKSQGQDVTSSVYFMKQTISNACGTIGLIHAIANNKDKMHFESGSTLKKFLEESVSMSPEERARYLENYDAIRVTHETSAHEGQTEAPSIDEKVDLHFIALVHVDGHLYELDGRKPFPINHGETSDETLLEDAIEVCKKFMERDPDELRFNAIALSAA
# Procedure, shortened: as §1
# UCHL5 = target: T5, UCHL5 (UniProt Q9Y5K5)
# T5 sequence (whole entry): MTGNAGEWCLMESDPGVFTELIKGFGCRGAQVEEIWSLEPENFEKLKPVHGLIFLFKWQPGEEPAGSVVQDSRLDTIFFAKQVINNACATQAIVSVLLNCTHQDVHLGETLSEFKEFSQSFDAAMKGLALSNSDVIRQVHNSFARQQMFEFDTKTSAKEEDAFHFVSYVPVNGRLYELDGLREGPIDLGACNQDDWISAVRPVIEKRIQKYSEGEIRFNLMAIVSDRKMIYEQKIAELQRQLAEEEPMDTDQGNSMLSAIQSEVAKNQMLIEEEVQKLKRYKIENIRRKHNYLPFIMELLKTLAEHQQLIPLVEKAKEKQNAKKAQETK
# Procedure, shortened: as §1
# USP10 = USP10 (UniProt Q14694)
# Procedure, shortened: as §1
# USP15 = target: T6, USP15 (UniProt Q9Y4E8)
# T6 sequence (whole entry): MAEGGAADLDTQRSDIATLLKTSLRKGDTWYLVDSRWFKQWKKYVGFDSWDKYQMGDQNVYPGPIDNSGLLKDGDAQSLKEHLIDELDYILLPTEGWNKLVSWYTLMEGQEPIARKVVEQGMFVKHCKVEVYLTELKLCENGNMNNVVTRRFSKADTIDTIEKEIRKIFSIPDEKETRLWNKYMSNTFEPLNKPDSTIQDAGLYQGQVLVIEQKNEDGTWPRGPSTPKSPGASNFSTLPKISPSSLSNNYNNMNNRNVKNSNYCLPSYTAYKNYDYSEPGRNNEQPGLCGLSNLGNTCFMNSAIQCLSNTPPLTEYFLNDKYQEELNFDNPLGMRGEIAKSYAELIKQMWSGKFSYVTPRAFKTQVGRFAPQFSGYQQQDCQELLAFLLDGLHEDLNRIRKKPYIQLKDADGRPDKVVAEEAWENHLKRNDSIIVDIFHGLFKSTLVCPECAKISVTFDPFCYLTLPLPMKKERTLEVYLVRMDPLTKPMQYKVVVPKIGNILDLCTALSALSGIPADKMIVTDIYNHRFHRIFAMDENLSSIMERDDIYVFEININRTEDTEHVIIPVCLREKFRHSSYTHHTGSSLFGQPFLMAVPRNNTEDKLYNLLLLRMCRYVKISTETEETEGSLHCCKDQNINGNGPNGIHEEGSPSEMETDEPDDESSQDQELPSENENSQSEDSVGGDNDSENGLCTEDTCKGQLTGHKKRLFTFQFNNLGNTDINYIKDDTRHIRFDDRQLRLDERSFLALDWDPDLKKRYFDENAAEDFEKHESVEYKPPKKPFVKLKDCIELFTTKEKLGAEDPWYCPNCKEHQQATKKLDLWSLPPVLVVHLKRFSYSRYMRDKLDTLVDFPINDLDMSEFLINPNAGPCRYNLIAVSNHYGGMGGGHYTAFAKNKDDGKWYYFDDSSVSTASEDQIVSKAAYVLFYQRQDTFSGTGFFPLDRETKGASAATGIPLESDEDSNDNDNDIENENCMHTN
# Procedure, shortened: as §1
# USP16 = USP16 (UniProt Q9Y5T5)
# Procedure, shortened: as §1
# Sequence of USP16 (Q9Y5T5 whole entry, looked up): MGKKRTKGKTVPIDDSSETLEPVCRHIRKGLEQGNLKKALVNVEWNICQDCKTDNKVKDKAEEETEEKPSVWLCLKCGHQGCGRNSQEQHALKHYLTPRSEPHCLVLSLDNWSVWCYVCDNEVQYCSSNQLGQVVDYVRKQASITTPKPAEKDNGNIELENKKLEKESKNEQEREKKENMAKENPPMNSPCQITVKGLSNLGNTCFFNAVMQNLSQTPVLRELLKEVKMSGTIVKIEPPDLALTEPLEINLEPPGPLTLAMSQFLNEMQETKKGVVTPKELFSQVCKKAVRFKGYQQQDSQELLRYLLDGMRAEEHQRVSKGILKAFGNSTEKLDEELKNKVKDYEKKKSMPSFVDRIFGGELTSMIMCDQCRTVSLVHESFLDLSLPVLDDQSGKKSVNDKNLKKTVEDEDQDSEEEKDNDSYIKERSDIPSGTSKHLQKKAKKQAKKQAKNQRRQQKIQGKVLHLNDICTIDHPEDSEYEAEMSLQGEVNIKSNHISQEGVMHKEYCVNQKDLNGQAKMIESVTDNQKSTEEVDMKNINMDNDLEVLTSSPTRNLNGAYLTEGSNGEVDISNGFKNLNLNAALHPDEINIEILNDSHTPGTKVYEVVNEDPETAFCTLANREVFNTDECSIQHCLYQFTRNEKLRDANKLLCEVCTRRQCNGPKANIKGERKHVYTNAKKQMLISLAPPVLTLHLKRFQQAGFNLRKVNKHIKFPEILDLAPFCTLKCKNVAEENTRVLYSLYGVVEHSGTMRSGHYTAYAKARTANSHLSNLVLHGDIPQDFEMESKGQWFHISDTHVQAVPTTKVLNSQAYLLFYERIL
# Sequence of UCHL1 (P09936 whole entry, looked up): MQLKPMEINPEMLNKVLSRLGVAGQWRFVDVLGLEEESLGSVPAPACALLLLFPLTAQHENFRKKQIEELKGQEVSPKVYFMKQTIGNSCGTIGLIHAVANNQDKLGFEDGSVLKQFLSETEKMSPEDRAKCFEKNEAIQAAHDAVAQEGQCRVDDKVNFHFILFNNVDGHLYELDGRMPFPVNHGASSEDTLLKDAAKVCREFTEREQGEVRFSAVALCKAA
# Sequence of USP10 (Q14694 whole entry): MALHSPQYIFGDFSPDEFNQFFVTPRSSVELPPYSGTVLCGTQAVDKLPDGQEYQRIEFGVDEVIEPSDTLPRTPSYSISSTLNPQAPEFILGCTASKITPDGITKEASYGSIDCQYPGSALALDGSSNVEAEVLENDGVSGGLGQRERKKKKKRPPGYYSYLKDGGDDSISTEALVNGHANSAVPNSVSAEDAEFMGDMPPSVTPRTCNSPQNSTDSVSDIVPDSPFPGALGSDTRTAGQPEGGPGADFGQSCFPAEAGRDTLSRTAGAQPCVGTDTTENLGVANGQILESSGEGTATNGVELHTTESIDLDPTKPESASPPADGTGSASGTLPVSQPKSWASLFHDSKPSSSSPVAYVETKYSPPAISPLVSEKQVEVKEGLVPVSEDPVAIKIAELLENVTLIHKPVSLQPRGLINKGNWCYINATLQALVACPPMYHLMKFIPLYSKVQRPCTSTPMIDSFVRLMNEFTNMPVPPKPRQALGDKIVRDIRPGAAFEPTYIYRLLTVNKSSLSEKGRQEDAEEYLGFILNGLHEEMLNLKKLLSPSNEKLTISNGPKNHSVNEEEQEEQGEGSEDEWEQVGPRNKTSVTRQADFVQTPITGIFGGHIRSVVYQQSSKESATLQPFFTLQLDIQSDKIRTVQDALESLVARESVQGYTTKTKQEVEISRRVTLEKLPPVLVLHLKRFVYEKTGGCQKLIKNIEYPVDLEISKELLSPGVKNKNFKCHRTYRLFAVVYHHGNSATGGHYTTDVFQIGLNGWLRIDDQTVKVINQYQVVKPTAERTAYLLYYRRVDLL
structure (smiles),measurement,setting,value
Cc1nc(CNC(=O)CCl)c2ccccn12.Cl,log2 ratio of Biotin-Ahx-Ub-VS probe labelling,OTUD6B,-0.000255
same,log2 ratio of Biotin-Ahx-Ub-VS probe labelling,OTUD7B,-0.458
same,log2 ratio of Biotin-Ahx-Ub-VS probe labelling,PRPF8,-0.14
same,log2 ratio of Biotin-Ahx-Ub-VS probe labelling,PSMD7,-0.132
same,log2 ratio of Biotin-Ahx-Ub-VS probe labelling,UCHL1,-1.12 (active)
same,log2 ratio of Biotin-Ahx-Ub-VS probe labelling,UCHL3,-0.319
same,log2 ratio of Biotin-Ahx-Ub-VS probe labelling,UCHL5,-0.224
same,log2 ratio of Biotin-Ahx-Ub-VS probe labelling,USP10,-0.121
same,log2 ratio of Biotin-Ahx-Ub-VS probe labelling,USP15,-0.398
same,log2 ratio of Biotin-Ahx-Ub-VS probe labelling,USP16,-0.0983
